# Assay outcomes from PubChem.
# A selection: hits, their analogues and other compounds. The true share with any hit is near 19%.
# Pf growth 48h – inhibits P. falciparum growth in the first generation, 48 h. P. falciparum luciferase growth in erythrocytes, 48 h. Potency, µM (highest dose often 28.7 µM), inactives show top-dose activity change, negative = inhibition, hits mostly inhibitors. 310,000 compounds, 5.9% hits. AID 504832; also: potency is read from the fitted curve at half-maximal effect; % is scaled to controls: 0 for no effect and ±100 for the full control effect
#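 Growth was read as firefly luciferase luminescence after a 48 h, 37 C, 5% CO2 exposure of compounds to reporter-bearing P. falciparum cultures (0.1% parasitemia, 2% hematocrit final) in Albumax-supplemented RPMI 1640.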
# Shiga inhibitor – blocks Shiga toxin action in Vero cells. inhibition, % at 38.7 µM. 290,000 compounds, 9.2% hits. Vero cells, Shiga toxin protein synthesis inhibition reporter; in the data active = inhibition mostly above about 28%, no sharp cut-off; inactive = mostly below about 43%; also: 0% is about no effect
# MARV entry inh – Marburg virus entry inhibition; Marburg virus pseudotyped entry inhibition, cell reporter; Potency, µM (titrated, usually from 37.8 µM), for the others: at the highest dose activity change, negative = inhibition, actives largely listed as inhibitors; 300,000 compounds, 1.8% hits; AID 540276; calls by dose curve; tested in HEK293 cells; also: potency is read from the fitted curve at half-maximal effect; % is scaled to controls: 0 for no effect and ±100 for the full control effect
# CHX counter – affects cycloheximide protein synthesis inhibition readout, counter-screen. cell reporter, cycloheximide protein synthesis inhibition counterscreen. max response, %. 300,000 compounds, 12% hits; in the data active = max response mostly above about 13%, no sharp cut-off; inactive = mostly below about 14%; also: read at 38.3 µM for the half of the compounds with a filed dose; 0% is about no effect
# Lassa entry inh – inhibitors of Lassa virus binding or cell entry; Lassa virus pseudotype entry inhibition, cell reporter; 300,000 compounds, 1.2% hits; Potency, µM (titrated, usually from 37.9 µM), for the others: top-dose activity change, negative = inhibition, most hits filed as inhibitors; calls by dose curve; tested in HEK293 cells; also: potency is read from the fitted curve at half-maximal effect; % is scaled to controls: 0 for no effect and ±100 for the full control effect; nearly all actives have a fitted effect of over 50% in size
# Pf growth 96h – P. falciparum growth inhibition at 96 hours. AID 504834. 320,000 compounds, 6.9% hits. Potency, µM (highest dose often 28.7 µM), inactives show at the top dose activity change, negative = inhibition, hits mostly inhibitors. P. falciparum luciferase reporter growth, 96 h; also: potency is read from the fitted curve at half-maximal effect; % is scaled to controls: 0 for no effect and ±100 for the full control effect
#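 P. falciparum expressing integrated firefly luciferase, in erythrocytes at 2% hematocrit, 0.05% parasitemia, incubated with compounds 96 h at 37 C, 5% CO2. Growth inhibition read as loss of luminescence; two-generation exposure targets delayed-death apicoplast inhibitors.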
# * = called active by the depositor; i = inactive; u = inconclusive; x = no result given; [ ] = another dose, or the depositor's remark. Unless noted, calls follow the shape of the dose curve; as a rule, active = well fitted inhibition curve with a large enough effect; inconclusive = small, poorly fitted or top-dose-only effect, or another doubt; inactive = no such curve, though single readings can be large or run the other way.
SMILES,Pf growth 48h,Shiga inhibitor,MARV entry inh,CHX counter,Lassa entry inh,Pf growth 96h
CCN1C(=O)[C@@H]2[C@@H](c3ccc(-c4ccc(C(C)=O)cc4)cc3)N3CCC[C@@]3(C(=O)OC)[C@@H]2C1=O,9.3µM*,x,x,x,x,u
CCOc1ccccc1NCc1nnc2n1CCCCC2,x,x,x,x,7%[46.1 µM],x
CCC1CCCCN1C(=O)CCCc1ccccc1 (stereo unspecified),65%,70*,x,35*,x,-3%
CCOC(=O)c1ccc(NC(=O)CC2C(=O)N(c3ccccc3)C(=O)N2Cc2ccc(C)cc2)cc1 (stereo unspecified),x,x,u,x,-26%[46.1 µM],x
CN(CC(=O)Nc1cccc(F)c1)CC(=O)NC(c1ccccc1)c1ccccc1,12µM*,x,x,x,x,u
CC1CC(C)CN(S(=O)(=O)c2ccc3c(c2)CC(C)N3C(=O)C2CC2)C1 (stereo unspecified),u,-2,x,-2,x,u
Cc1c(C)c(C)c2[nH]c(-c3ccc4c(c3)OCO4)nc2c1C,2.3µM*,68*,x,27*,x,2.1µM*
CC(C)c1nc2ccc(C(=O)NCCCN3CCN(c4ccccc4)CC3)cc2o1,x,x,x,x,-17%[46.1 µM],x
O=C(O)c1cccc(S(=O)(=O)Nc2ccc3c(c2)CCC3)c1,39%,-20,x,4,x,4.1µM*
NS(=O)(=O)c1ccc(NC(=S)N2CCc3ccccc32)cc1,-14%,-17,x,3,x,24%
Cc1ccc(CSCCNC(=O)c2ccc(N(C)S(=O)(=O)c3ccccc3)cc2)cc1,6%,14,u,5,u,77%
COc1cc(Cn2c(-c3ccc(O)c(OC)c3)nc3ccccc32)ccc1O,2.9µM*,-2,u,-4,u,13µM*
CN(C(=O)c1ccco1)c1nc(-c2ccc(F)cc2)cs1,159%,58*,-21%,45*,u,u
Cc1oc(-c2cc(F)ccc2F)nc1CN(C)Cc1ccc2nccnc2c1,u,-2,-6%[46.1 µM],-5,12%,2.9µM*
CCSc1nnc(NC(=O)[C@H](C)NC(=O)c2ccccc2Cl)s1,1%,-6,19%[46.1 µM],-1,15%,6%
CCc1ccc(NC(=O)c2cnc(SC)nc2C)cc1,-6%,42,x,29*,x,u
O=C(C(=O)N1CCN(c2ccccc2Cl)CC1)c1c[nH]c2ccccc12,10%,-5,x,-2,x,1%
O=C(NC1CC1)c1ccc(-n2cccc2)cc1,i,39,u,62*,-16%,79%
CCn1c(NCc2ccco2)nc2ccccc21,-3%,-1,-4%[46.1 µM],7,11%,u
O=C(NC1C=CS(=O)(=O)C1)c1ccccc1 (stereo unspecified),-8%,-10,14%[46.1 µM],-7,-6%[46.1 µM],1%
COc1ccc(C2C(C(C)=O)=C(O)C(=O)N2c2ccc(Br)cn2)cc1 (stereo unspecified),u,15,10%,9,18%,4.1µM*
COc1cc(C2CC(=O)Nc3c2c(=O)nc2c(C)cccn32)cc(OC)c1OC (stereo unspecified),15%,-3,u,5,6%,u
NC(=O)COC(=O)c1ccc2noc(-c3ccccc3)c2c1,x,81*,x,57*,x,78%
CCCCCN(C(=O)CCC(=O)OCC(=O)c1ccc(C(C)CC)cc1)c1c(N)n(CCCC)c(=O)[nH]c1=O (stereo unspecified),10µM*,x,u,x,u,u
COc1ccc(N2C(=O)CC(=O)NC2=O)cc1,28%,-9,4%,-2,8%,-5%
SMILES,Pf growth 48h,Shiga inhibitor,MARV entry inh,CHX counter,Lassa entry inh,Pf growth 96h
O=C(C[n+]1cc(Br)cc(Br)c1)c1ccc(-c2ccccc2)cc1,x,34,x,6,x,u
C=CCN1C(C(=O)c2ccccc2)=C(OC(=O)COc2ccccc2)c2ccccc2S1(=O)=O,-10%,0,u,-1,u,u
COC(=O)CCc1c(C)[nH]c(C(=O)OCc2ccccc2)c1C,32%,-2,-13%,10,7.1µM*,13%
COc1ccc(C2CC(=O)Oc3c(C(CCN4CCN(c5ccccc5)CC4)c4ccc(N(C)C)cc4)c(OC)cc(OC)c32)cc1 (stereo unspecified),9.3µM*,-1,x,0,x,10µM*
CCOc1ccccc1N(CC(=O)N1CCc2ccccc2C1)S(C)(=O)=O,-33%,x,x,2,x,20%
Cc1ccc(-c2onc3ccc(C4(C)OCCO4)cc23)cc1,9%,-23,-1%[46.1 µM],-5,u,x
CC(C)C[C@H](NC(=O)C1(c2ccccc2)CCN(C(=O)[C@H]2CSCN2C(=O)OC(C)(C)C)CC1)C(=O)O,-11%,1,u,-4,11%,-18%
CCCN1CCN(CCCNC(=O)c2ccc3nc(N4CCCCC4)sc3c2)CC1,3%,19,x,13*,x,u
Cc1ccc(C)c(NC(=S)c2ccc3ccccc3n2)c1,89%,75*,u,44*,u,-16%
O=C(c1ccc(Cl)cc1)N1CCN(c2ccnc3cc(Cl)ccc23)CC1,13µM*,-4,u,-3,u,15%
CCC(=O)N1CCN(c2ccc(NC(=O)COc3ccccc3Cl)cc2)CC1,x,-21,u,-2,u,5.9µM*
CC(C)CN(C(=O)COC(=O)Cc1ccc(Cl)cc1)c1c(N)n(Cc2ccccc2)c(=O)[nH]c1=O,u,x,-5%,x,u,9%
CCOc1ccc(-c2nc(-c3ccccc3C)no2)cc1,195%,96*,0%,68*,x,-10%
Cc1ccc2sc(N(CCCN(C)C)C(=O)c3ccc(Br)s3)nc2c1C,u,-15,15µM*,-9,u,u
CCN(CC)c1ccc(NC(=O)Nc2cccc(C(C)=O)c2)cc1,34%,46*,-20%,20,-11%,u
COc1ccccc1N=c1oc2cc(O)ccc2cc1C(N)=O,82%,19,-28%,14*,-28%,21%
COc1ccc2nc(N3CCN(C(=O)C4COc5ccccc5O4)CC3)sc2c1 (stereo unspecified),5%,x,u,x,15%,36%
Cc1ccc(S(=O)(=O)N2CCC(=O)N(C(COCc3ccc(Cl)cc3Cl)Cc3ccccc3)CC2)cc1 (stereo unspecified),u,7,14%,-2,6%,u
Cc1ccc(C)c(NC(=S)c2ccccn2)c1,12µM*,95*,6%,50*,17%,1µM*
COc1ccc(OC)c(CNc2ccc([N+](=O)[O-])cc2C)c1,u,-8,-27%[46.1 µM],6,-1%,45%
Cc1nn(C)c(C)c1S(=O)(=O)NC1CCCC1,u,-3,8%[46.1 µM],-3,9%,-24%
NC(=O)C1O[C@@H](O)[C@H](O)[C@@H](O)[C@H]1O (stereo partly specified),x,-6,x,-6,x,x
O=C(CSc1nccn1Cc1ccco1)Nc1ccccc1,40%,41*,u,32*,-7%,41%
O=C(CSc1nnc(CCCN2C(=O)c3cccc4cccc(c34)C2=O)n1-c1ccccc1)NCCCO,u,-7,2%,-3,0%,28%
